Laboratory results: the supplement of paper PMC7411054

Legend:
Details in all cases: treatment time: 24 h
A549-ACTB-RAB5A [1] = experiment: lowest phenotypically active concentration; higher = less potent
Summary of the method: (§1)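 Live-cell features were measured per well and normalised to solvent control wells after fifteen gene-edited A549, HepG2 and WPMY1 reporter lines had been treated for 24 h at 0.3, 1, 3 or 9 µM in four wells each. A condition was deviating when ≥3 of 4 wells sat beyond the 95th percentile of control Euclidean distances. It was reproducible when the median replicate Pearson correlation exceeded the 95th percentile of non-replicates. Phenotypic activity demanded both.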

A549-GM130-SQSTM1 [2] = experiment: as above
Summary of the method: as §1

A549-TP53BP1-CLTA [3] = experiment: as above
Summary of the method: as §1

HepG2-TUBA1B-RELA [4] = experiment: as above
Summary of the method: as §1

A549-ACTB-RAB5A [5] = experiment: phenotypically active (imaging signature differs from DMSO and reproducible) at any of 0.3-9 uM (binary (1 = active, 0 = inactive)); higher = active
Summary of the method: as §1

A549-CANX-COX4 = experiment: as above
Summary of the method: as §1

A549-GM130-SQSTM1 [6] = experiment: as above
Summary of the method: as §1

A549-TP53BP1-CLTA [7] = experiment: as above
Summary of the method: as §1

A549-TUBA1B-RELA = experiment: as above
Summary of the method: as §1

HepG2-ACTB-RAB5A = experiment: as above
Summary of the method: as §1

HepG2-CANX-COX4 = experiment: as above
Summary of the method: as §1

HepG2-GM130-SQSTM1 [8] = experiment: as above
Summary of the method: as §1

HepG2-TP53BP1-CLTA = experiment: as above
Summary of the method: as §1

HepG2-TUBA1B-RELA [9] = experiment: as above
Summary of the method: as §1

WPMY1-ACTB-RAB5A = experiment: as above
Summary of the method: as §1

WPMY1-CANX-COX4 = experiment: as above
Summary of the method: as §1

WPMY1-GM130-SQSTM1 = experiment: as above
Summary of the method: as §1

WPMY1-TP53BP1-CLTA = experiment: as above
Summary of the method: as §1

WPMY1-TUBA1B-RELA = experiment: as above
Summary of the method: as §1

HepG2-GM130-SQSTM1 [10] = experiment: lowest phenotypically active concentration; higher = less potent
Summary of the method: as §1

| Structure (SMILES) | lowest phenotypically active concentration (A549-ACTB-RAB5A [1]) [µM] | lowest phenotypically active concentration (A549-GM130-SQSTM1 [2]) [µM] | lowest phenotypically active concentration (A549-TP53BP1-CLTA [3]) [µM] | lowest phenotypically active concentration (HepG2-TUBA1B-RELA [4]) [µM] | phenotypically active (A549-ACTB-RAB5A [5]) | phenotypically active (A549-CANX-COX4) | phenotypically active (A549-GM130-SQSTM1 [6]) | phenotypically active (A549-TP53BP1-CLTA [7]) | phenotypically active (A549-TUBA1B-RELA) | phenotypically active (HepG2-ACTB-RAB5A) | phenotypically active (HepG2-CANX-COX4) | phenotypically active (HepG2-GM130-SQSTM1 [8]) | phenotypically active (HepG2-TP53BP1-CLTA) | phenotypically active (HepG2-TUBA1B-RELA [9]) | phenotypically active (WPMY1-ACTB-RAB5A) | phenotypically active (WPMY1-CANX-COX4) | phenotypically active (WPMY1-GM130-SQSTM1) | phenotypically active (WPMY1-TP53BP1-CLTA) | phenotypically active (WPMY1-TUBA1B-RELA) | lowest phenotypically active concentration (HepG2-GM130-SQSTM1 [10]) [µM] |
| --- | --- | --- | --- | --- | --- | --- | --- | --- | --- | --- | --- | --- | --- | --- | --- | --- | --- | --- | --- | --- |
| COc1cc2c(c(OC)c1OC)-c1ccc(O)c(=O)cc1[C@@H](N)CC2 [Trimethylcolchicinic acid] | 9 | 9 | 9 | 9 | 1 (active) | 1 (active) | 1 (active) | 1 (active) | 1 (active) | 0 (inactive) | 1 (active) | 0 (inactive) | 0 (inactive) | 1 (active) | 0 (inactive) | 0 (inactive) | 0 (inactive) | 0 (inactive) | 0 (inactive) | – |
| COc1ccc2c(c[n+](C)c3c4cc5c(cc4ccc23)OCO5)c1OC [Chelerythrine chloride] | 3 | – | 9 | – | 1 (active) | 0 (inactive) | 0 (inactive) | 1 (active) | 0 (inactive) | 0 (inactive) | 0 (inactive) | 0 (inactive) | 1 (active) | 0 (inactive) | 0 (inactive) | 0 (inactive) | 0 (inactive) | 1 (active) | 0 (inactive) | – |
| CC(C)(N)Cc1ccccc1 [phentermine] | – | – | 3 | – | 0 (inactive) | 1 (active) | 0 (inactive) | 1 (active) | 0 (inactive) | 1 (active) | 0 (inactive) | 0 (inactive) | 0 (inactive) | 0 (inactive) | 0 (inactive) | 0 (inactive) | 1 (active) | 0 (inactive) | 0 (inactive) | – |
| O=c1[nH]c2ccccc2n1C1CCN(CCCC(c2ccc(F)cc2)c2ccc(F)cc2)CC1 [pimozide] | 9 | 9 | – | 3 | 1 (active) | 0 (inactive) | 1 (active) | 0 (inactive) | 1 (active) | 1 (active) | 0 (inactive) | 1 (active) | 0 (inactive) | 1 (active) | 0 (inactive) | 0 (inactive) | 0 (inactive) | 0 (inactive) | 0 (inactive) | 3 |
| CC[C@@H](C(=O)[C@@H](C)[C@@H](O)[C@H](C)[C@@H]1O[C@@H]([C@@H](CC)C(=O)O)CC[C@@H]1C)[C@H]1O[C@]2(C=C[C@@H](O)[C@]3(CC[C@@](C)([C@H]4CC[C@](O)(CC)[C@H](C)O4)O3)O2)[C@H](C)C[C@@H]1C [Salinomycin Sodium] | ≤ 0.3 | ≤ 0.3 | ≤ 0.3 | ≤ 0.3 | 1 (active) | 1 (active) | 1 (active) | 1 (active) | 1 (active) | 1 (active) | 1 (active) | 1 (active) | 1 (active) | 1 (active) | 1 (active) | 1 (active) | 1 (active) | 1 (active) | 1 (active) | 1 |
| C[C@@H]1CC[C@H]2[C@@H](C)C(=O)O[C@@H]3O[C@@]4(C)CC[C@@H]1[C@]32OO4 [Artemisinin] | 3 | 3 | 3 | ≤ 0.3 | 1 (active) | 0 (inactive) | 1 (active) | 1 (active) | 1 (active) | 1 (active) | 0 (inactive) | 1 (active) | 1 (active) | 1 (active) | 1 (active) | 1 (active) | 1 (active) | 1 (active) | 1 (active) | 3 |
| C/C=C(/C)C(=O)O[C@H]1C(C)=C2[C@H]([C@@H]1OC(=O)CCCCCCC)[C@@](C)(OC(C)=O)C[C@H](OC(=O)CCC)[C@@]1(O)[C@H]2OC(=O)[C@@]1(C)O [Thapsigargin] | ≤ 0.3 | ≤ 0.3 | ≤ 0.3 | ≤ 0.3 | 1 (active) | 1 (active) | 1 (active) | 1 (active) | 1 (active) | 1 (active) | 1 (active) | 1 (active) | 1 (active) | 1 (active) | 1 (active) | 1 (active) | 1 (active) | 1 (active) | 1 (active) | ≤ 0.3 |
| CC[C@@H]1C=CC=CC[C@H](C)[C@@H](O)[C@](C)(O)C(=O)[C@H](C)[C@@H](O)[C@H](C)C(=O)[C@H](C)[C@@H](O)[C@H](C)C=CC(=O)O[C@H]2[C@@H](C)[C@@H](CC1)O[C@@]1(CC[C@@H](C)[C@@H](C[C@H](C)O)O1)[C@@H]2C [Oligomycin A] | ≤ 0.3 | ≤ 0.3 | ≤ 0.3 | ≤ 0.3 | 1 (active) | 1 (active) | 1 (active) | 1 (active) | 1 (active) | 1 (active) | 1 (active) | 1 (active) | 1 (active) | 1 (active) | 0 (inactive) | 1 (active) | 0 (inactive) | 0 (inactive) | 0 (inactive) | ≤ 0.3 |
| CC(C)(C)c1cc(C=C(C#N)C#N)cc(C(C)(C)C)c1O [Malonoben] | 1 | ≤ 0.3 | 3 | 1 | 1 (active) | 1 (active) | 1 (active) | 1 (active) | 1 (active) | 1 (active) | 1 (active) | 1 (active) | 1 (active) | 1 (active) | 1 (active) | 1 (active) | 1 (active) | 1 (active) | 1 (active) | 1 |
